Several values for one entry are separate records, joined by “and”; a condition that tells them apart may be missing. Equal values may be shown once. This is part of a sample that, as a whole, favours compounds with a hit. Of some 83,000 tested, about 20% had one in any assay.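 Single-concentration screen, 48 h exposure, 96-well plates. Endpoint: percent growth. Below 10 = active.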 Activity calls are given as the source filed them.

The first assay has as its system TK-10 renal. The assay is described as follows: NCI-60 one-dose screen, 48 h (100 = growth as untreated, 0 = no growth, -100 = all killed). The note with it: 10 µM. As for the experimental part: Growth inhibition of the TK-10 human tumor cell line is measured as a screen for anti-cancer activity. Cells are grown in 96 well plates and exposed to the test compound for 48 hours. Compounds are tested at a single concentration, which is 10^-5 M for most compounds. The reported endpoint is percent growth (GI% or GIPRCNT), where numbers from 0 - 100% represent growth inhibition, and numbers from -100% - 0 represent cell death. For example, a value of 40 represents 60% growth inhibition. A value of 0 means no net growth occurred over the course of the experiment. A value of -40 indicates 40% of cells at the beginning of the experiment died by the end of the experiment. A value of -100 means all cells are dead at the end of the experiment.
NCI-60 Human Tumor Cell Lines Screen was performed using the standard one-dose NCI protocol, which is described in more detail at https://dtp.cancer.gov/discovery_development/nci-60/default.htm.
Compounds with GIPRCNT values below 10 were considered active. Activity score was based on GIPRCNT using the following formula: […]
Score is 0 for GIPRCNT values of 100 or above, 50 for GIPRCNT values of 0, and 100 for GIPRCNT values of -100.
In the case of `O=C(O)CCCc1ccc(N(CCCl)CCCl)cc1`, the growth was 102% (inactive).

The assay is the same for the next values; noted with them: 10 µM unless noted.
As to `CCCC1CCCCC12C(=O)NC(=O)NC2=O` (stereo not given), the growth is 92.9% (inactive) and 107% (inactive). Still for that read-out and setting: under `N#Cc1ccc(Cl)cc1` stands 60.3% (inactive).

On to `CCCn1cc2c3c(cccc31)[C@H]1C[C@@H](C)CN(C)[C@@H]1C2`, for which the growth is 96.8% (inactive). As for `O=[N+]([O-])c1ccc(OCc2ccc(S(=O)(=O)F)c(Cl)c2)c(Cl)c1`, the growth was 102% (inactive). Regarding `CCOP(=O)(NC)OCC`, the growth was 129% (inactive). The same measure, in the same setting: next, `CC[C@H](C)[C@H]1O[C@]2(C=C[C@@H]1C)C[C@@H]1C[C@@H](C/C=C(\C)[C@@H](O[C@H]3C[C@H](OC)[C@@H](O[C@H]4C[C@H](OC)[C@@H](NC)[C@H](C)O4)[C@H](C)O3)[C@@H](C)/C=C/C=C3\CO[C@@H]4[C@H](O)C(C)=C[C@@H](C(=O)O1)[C@]34O)O2`: -76% (active); `S=P(SP(=S)(c1ccccc1)c1ccccc1)(c1ccccc1)c1ccccc1`: 96.8% (inactive).

Consider `C/C=C(/C)C(=O)O[C@H]1CC[C@@]2(C)[C@@H]3CC[C@H]4[C@]5(O)C[C@H](O)[C@@]6(O)[C@@H](CN7C[C@@H](C)CC[C@H]7[C@@]6(C)O)[C@]5(O)C[C@@]42O[C@@]13O`, for which the growth is 125% (inactive).

On to `N[C@@H](CCC(=O)CCl)C(=O)O`, for which the growth is 101% [20 µM] (inactive).

For the molecule `NC1CN2CCC1CC2` (stereo not given), the growth was 98.2% (inactive). Same read-out and setting: under `NC(N)=NC(N)=Nc1ccc(Cl)cc1` stands 115% (inactive). The same measure, in the same setting: under `CO[C@@H]([CH2][Hg][O]C(=O)c1ccccc1)[C@@H]([CH2][Hg][O]C(=O)c1ccccc1)OC` stands 128% (inactive); under `N#CCc1ccc(CC#N)cc1`, 100% (inactive). On the same count and under the same terms, under `CC(=O)c1cccc(S(=O)(=O)F)c1` stands 115% (inactive); under `Cc1ccccc1-n1c(/C=C\c2ccccn2)nc2ccccc2c1=O`, 49% (inactive); under `CN(C)[C@@H]1C(=O)C(C(N)=O)=C(O)[C@@]2(O)C(=O)C3=C(O)c4c(O)ccc(Cl)c4[C@@](C)(O)[C@H]3C[C@@H]12`, 86.9% (inactive).

For the molecule `O=[N+]([O-])c1cc(Cl)c(Cl)cc1Cl`, the growth was 120% (inactive). Still for that read-out and setting: under `O=NN(c1ccccc1)c1ccccc1` stands 103% (inactive); under `Cc1cc[n+](CCc2ccccc2)cc1`, 91.8% (inactive) and 106% (inactive). Take `CNC(=O)Oc1ccc(Cl)cc1SSc1cc(Cl)ccc1OC(=O)NC`: the growth was 123% (inactive). Same read-out and setting: next, `Oc1ccccc1C=NCCN=Cc1ccccc1O.[Fe]`: 115% (inactive); `O=C(O)C(O)c1ccc(Cl)cc1` (stereo not given): 99% (inactive) and 105% (inactive). Still for that read-out and setting: under `COc1c(O)cc2c(c1OC)-c1ccc(SC)c(=O)cc1C(NC(C)=O)CC2` (stereo not given) stands 48.7% (inactive); under `C[N+]1(CC#CC[N+]2(C)CCCC2)CCCC1`, 96.3% (inactive); under `CC1(C)C2CCC1(CS(=O)(=O)O)C(=O)C2` (stereo not given), 96% (inactive) and 87.3% (inactive).

As to `COc1ccc2c(c1)c(-c1nc(-c3c[nH]c4ncccc34)cs1)cn2CCCCN1CCOCC1`, the growth is 64.4% (inactive). As to `CC(C)c1cccc(C(C)C)c1O`, the growth was 116% (inactive) and 94.6% (inactive). With `CC/C(=C(\c1ccc(OCCN2CCOCC2)cc1)c1ccc(OC(=O)Cc2ccccc2)cc1)c1ccc(Cl)cc1`, the growth was 93% (inactive). Same read-out and setting: under `N#CCN(CC#N)[N+](=O)[O-]` stands 100% (inactive); under `C[C@]12C[C@H](c3ccoc3)OC(=O)[C@H]1CC[C@@]1(C)[C@@H]2[C@H]2C=C[C@]1(O)C(=O)O2`, 88.6% (inactive). Still for that read-out and setting: under `O=C(O)C1C(C(=O)O)C2(Cl)C(Cl)=C(Cl)C1(Cl)C2(Cl)Cl` (stereo not given) stands 116% (inactive) and 107% (inactive); under `Oc1cc(N2CC2)c(O)cc1N1CC1`, -7.44% (active); under `CC[C@@H](C)C(=O)O[C@H]1[C@H](O)[C@H]2[C@@H](CN3C[C@@H](C)CC[C@H]3[C@@]2(C)O)[C@@H]2C[C@]34O[C@]5(O)[C@@H](OC(=O)[C@@](C)(O)CC)CC[C@@]3(C)[C@@H]5[C@@H](OC(C)=O)[C@@H](OC(C)=O)[C@H]4[C@@]21O`, 106% (inactive). Take `[N-]=[N+]=CC(=O)CCC(=O)C=[N+]=[N-]`: the growth was 114% (inactive). Take `COC[C@H]1OC(=O)c2coc3c2[C@@]1(C)C1=C(C3=O)[C@@H]2CCC(=O)[C@@]2(C)C[C@H]1OC(C)=O`: the growth was 38.8% (inactive). `COC(=O)[C@@H](C)C[C@H](Cc1ccccc1)NC(=O)c1cccc([C@@H](C[C@H](C(C)C)N(C)C(=O)[C@@H](NC(=O)[C@H]2CCCCN2C)C2CC2)OC(C)=O)n1`: the growth is 23.9% (inactive). Still for that read-out and setting: next, `OCCN=Cc1c[nH]c2ccccc12`: 122% (inactive); `CC1(C)CN=C(NN=C(/C=C/c2ccc(C(F)(F)F)cc2)/C=C/c2ccc(C(F)(F)F)cc2)NC1`: -17.9% (active).

Still in this assay, the particulars now being: 75 µM.
`O=C(O)CCCc1ccc(N(CCCl)CCCl)cc1`: the growth is 84.6% (inactive).

(Values after PubChem BioAssay (NCI).)
